The record followed here is PubChem BioAssay AID1347156 (National Center for Advancing Translational Sciences (NCATS), 2019).

SMILES strings stand for the structures. Inconclusive results are not listed. A number with no mark means an inactive call. Activity calls are given as the source filed them. Calls come from the whole dose curve; as a rule, active = well fitted cell-killing curve with a large enough effect; inconclusive = small, poorly fitted or top-dose-only effect; inactive = flat fitted curve, though single readings scatter.
% is set by controls: 0 for no effect and ±100 for the full control effect; potency is the fitted concentration of half-maximal effect.

This assay in a line: DAPI mCherry counterscreen qHTS for Zika virus inhibitors. Note: nearly all actives have a fitted effect of over 55% in size. The note with it: Vero cells, DAPI nuclear count cytotoxicity, imaging 48-72 h, infected with Zika reporter virus, MOI 1; series mostly up to 32.6 µM; activity change, negative = cell loss: at the top concentration. The text has this: Assay Submitters (PI): Avindra Nath, Ph.D., National Institute of Neurological Disorders and Stroke (NINDS), Bethesda, MD Radhakrishnan Padmanabhan, Ph.D., Georgetown University (GU), Washington D.C. Zika Virus causes congenital defects, including microcephaly and is associated with Guillain-Barre syndrome, eningoencephalitis and myelitis in infected adult. […] Using a target-based approach, we hope to establish a screening paradigm to uncover novel, cell-active NS2B-NS3 protease (Zika Virus) specific inhibitors from NCATS' collection of small molecules using qHTS. […] Four assay panel was created to identify potential Zika Virus inhibitors. Namely, (1) GU unlinked NS2B-NS3 AMC tagged protease qHTS, (2) GU unlinked NS2B-NS3 Rhodamine tagged protease qHTS, (3) NINDS linked NS2B-NS3 AMC tagged protease qHTS, (4) NINDS linked NS2B-NS3 Rhodamine tagged protease qHTS. Active compounds were re-acquired and re-screened to confirm inhibition. Inhibitors were further screened against various confirmatory and counterscreens in dose response format. […] A DAPI (mCherry counterscreen) which determine Vero cell cytotoxicity was used to exclude false positive compounds. […] Early Translation Branch (ETB) National Center for Advancing Translational Sciences (NCATS), Rockville, MD National Institute of Health (NIH), Bethesda, Maryland
384 well ZIKV-mCherry & mCherry DAPI counterscreen: We have developed a new orthogonal imaging assay in 384-well plate format, which uses recombinant virus ZIKV-mCherry in Vero cells. Briefly, 30 microL of Vero cells derived from a green monkey cell line, were dispensed by Multidrop Dispenser into a clear solid bottom black 384 well plate (ultracarrier, Perkin Elmer LifeSciences) at a concentration of 5,000 cells per well. The plate was incubated overnight in a CO2 incubator at 37 degrees C. Compounds were delivered as a 126 nL DMSO solution by Kalypsys pintool transfer. Following compound transfer, 10 microL of ZIKV-mCherry was added at an MOI of 1 and incubated in a CO2 incubator for 48-72 hrs at 37 degrees C. After sufficient incubation of infected cells in test plates, 8 microL of 32% PFA was dispensed into assay plates to fix cells and incubated for 20 min at room temperature. Plates were washed 3 times with PBS using BioTek EL406 microplate washer/dispenser. After washing, 30 microL of PBS with 0.01% TX-100 containing Hoechst dye was dispensed into the each well of the plates for nuclear staining. 384-well plates were imaged on an automated, widefield high content imager (INCell 2200, GE Healthcare) using a 10x/0.45 NA lens and standard DAPI (nuclear stain) and mCherry (cy5) excitation and emission filters. The TIFFs were quantitated using the canned Multi Target Analysis protocol (GE Investigator Workstation software v3.7.2). Briefly, nuclei from the DAPI channel were identified using top hat segmentation and a sensitivity setting of 96 and minimum size area of 35 microm2. A recombinant Zika viral infection was monitored in the Cy5 channel (cells) using a 2 microm collar dilation from the nuclear bitmap. mCherry objects with an average nuclear RFU intensity above 450 (3 stdev above mean negative control wells) were considered "mcherry positive" and data was analyzed by percent infection rate.
In general terms: The purpose of a counterscreen is to sort out artefacts and off-target activity.
Consider `CCOc1nc2cccc(C(=O)OC(C)OC(=O)OC3CCCCC3)c2n1Cc1ccc(-c2ccccc2-c2nn[nH]n2)cc1` (stereo not given), for which the Potency is 15.8 µM (active). Consider `COC(=O)c1ccc([C@H]2Nc3ccc(S(=O)(=O)Nc4ccc(C)cc4)cc3[C@H]3C=CC[C@H]32)cc1`, for which the “activity change, negative = cell loss” value is -12.5%. Turning to `COc1ccc(-c2cc(=O)c3c(O)cc(O)c(-c4cc(-c5cc(=O)c6c(O)cc(O)cc6o5)ccc4OC)c3o2)cc1`, the Potency is 12.6 µM (active). Take `CC(C)c1ccc2c(c1)c(SC(C)(C)C)c(CC(C)(C)C(=O)O)n2Cc1ccc(Cl)cc1`: the Potency was 11.2 µM (active).

As for `O=C(O)c1c(Sc2ccccc2)c2cc(Cl)ccc2n1Cc1ccc(Cl)cc1`, the Potency is 12.6 µM (active). As to `COc1cccc(-n2nc(C(=O)O)cc2-c2ccc(C3CCCCC3)c(Cl)c2)c1`, the Potency was 35.5 µM (active). For the molecule `O=C(O)c1cccc(-c2ccc(-c3cn(C(=O)N4CCCCC4Cc4ccccc4)nn3)cc2)c1` (stereo not given), the Potency was 35.5 µM (active). `O=C(Nc1cccc(C(=O)OCc2cc(=O)n3nc(C4CC4)sc3n2)c1)c1cccc(Cl)c1`: the “activity change, negative = cell loss” value was -11.2%.

In the case of `COc1cc(-c2ccc(N=Nc3ccc4c(S(=O)(=O)O)cc(S(=O)(=O)O)c(N)c4c3O)c(OC)c2)ccc1N=Nc1ccc2c(S(=O)(=O)O)cc(S(=O)(=O)O)c(N)c2c1O`, the “activity change, negative = cell loss” value is -13.8%.

On to `COc1ccc(-c2ccccc2)cc1NS(=O)(=O)c1cc(Cl)cc(Cl)c1O`, for which the Potency was 11.2 µM (active). In the case of `O=C(O)COc1ccccc1C1Nc2ccccc2-c2nnc(SCc3ccc(Cl)cc3)nc2O1` (stereo not given), the “activity change, negative = cell loss” value was -15%. For the molecule `Cc1c(Cl)cccc1NS(=O)(=O)c1ccc(NS(=O)(=O)c2ccc3c(c2)OCCO3)cc1`, the Potency is 31.6 µM (active). `O=C(NCc1ccccc1Cl)c1ccc2c(O)c(S(=O)(=O)c3ccccc3)c(=O)[nH]c2c1`: the “activity change, negative = cell loss” value is -8.67%.

Take `O=C1c2c(O)ccc([N+](=O)[O-])c2C(=O)c2c([N+](=O)[O-])ccc(O)c21`: the Potency was 39.8 µM (active). On to `Cc1cc(-c2ccc(N=Nc3ccc4c(S(=O)(=O)O)cc(S(=O)(=O)O)c(N)c4c3O)c(C)c2)ccc1N=Nc1ccc2c(S(=O)(=O)O)cc(S(=O)(=O)O)c(N)c2c1O`, for which the “activity change, negative = cell loss” value is -8.92%. Consider `Cc1ccc(NC(=O)c2ccc3c(O)c(S(=O)(=O)c4ccccc4)c(=O)[nH]c3c2)cc1Cl`, for which the “activity change, negative = cell loss” value is -17%. Same read-out and setting: to `CC(=O)C(N=Nc1ccc(S(=O)(=O)Nc2ccccn2)cc1)C(=O)Nc1ccc(Cl)cc1` (stereo not given) belongs -15.2%.

`CCOc1ccc(C(=O)Nc2cccc(C(=O)OCc3cc(=O)n4nc(C5CC5)sc4n3)c2)cc1`: the Potency is 11.2 µM (active). Same read-out and setting: to `COc1cc(/C=C(\C#N)C(=O)Nc2nnc(C(F)(F)F)s2)ccc1OCc1ccc(C(F)(F)F)cc1C(F)(F)F` belongs 7.08 µM (active).

For the molecule `N#CC(c1ccc(Cl)cc1)c1c(Cl)cc(-n2ncc(=O)[nH]c2=O)cc1Cl` (stereo not given), the Potency is 25.1 µM (active).

Turning to `O=c1oc2ccccc2cc1-c1nnc(Nc2ccc(Cl)cc2Cl)s1`, the “activity change, negative = cell loss” value was -17.8%. Still for that read-out and setting: under `Cc1cc(S(=O)(=O)Nc2ccc(C(=O)O)cc2)c(C)c(S(=O)(=O)c2ccc(Cl)cc2)c1` stands -10.7%. In the case of `CCCCCc1ccc(/C=C/C(=O)Nc2cc(Cl)ccc2C(=O)O)cc1`, the Potency is 35.5 µM (active). The same measure, in the same setting: under `CC(C)=CCCC1(C)C=Cc2c(O)c3c(c(CC=C(C)C)c2O1)OC12C(=CCCC1C(C)(C)O[C@@]2(C/C=C(\C)C(=O)O)C(=O)O)C3=O` (stereo not given in full) stands 15.8 µM (active). The same measure, in the same setting: under `O=S(=O)(Nc1cc(Cl)c(Oc2cnc3ccccc3c2)c(Cl)c1)c1ccc(Cl)cc1Cl` stands 12.6 µM (active); under `Cc1cccc(C(=O)Nc2ccc(C(=O)OCc3cc(=O)n4nc(C5CC5)sc4n3)cc2)c1`, 15.8 µM (active); under `O=C(O)c1c(Br)c(Br)c(Br)c(Br)c1C1c2ccc(O)cc2Oc2cc(O)ccc21`, 20 µM (active). Same read-out and setting: under `CO[C@H]1C[C@@H](O[C@@H]2/C(C)=C/C[C@@H]3C[C@@H](C[C@]4(CC[C@H](C)[C@@H](C5CCCCC5)O4)O3)OC(=O)[C@@H]3C=C(C)/C(=N/O)[C@H]4OC/C(=C\C=C\[C@@H]2C)[C@]43O)O[C@@H](C)[C@H]1O` stands 11.2 µM (active). On to `Cc1ccc(S(=O)(=O)Nc2cc(SCC(=O)O)c(O)c3ccccc23)cc1[N+](=O)[O-]`, for which the Potency is 8.91 µM (active). Take `Cc1cc(NC(=O)c2ccc(Cl)c(Cl)c2)ccc1-c1cc2ccccc2oc1=O`: the Potency was 15.8 µM (active).

For the molecule `COc1ccc(C(=O)Nc2ccc(C(=O)OCc3cc(=O)n4nc(C(C)C)sc4n3)cc2)cc1`, the “activity change, negative = cell loss” value is -5.33%. Take `COc1cc(C)c(C(=O)OC2C(C)OC(OC3CCC(C)C4C3C=C(C)C3/C(C)=C\CC/C(C)=C/C5(C)C=C(C(=O)O)C(C)CC56OC(=O)/C(=C(\O)C34C)C6=O)C(O)C2O)c(OC)c1` (stereo not given): the “activity change, negative = cell loss” value was -11.1% [at 8.16 µM]. As to `COc1cc2c(c(O)c1OC/C=C(\C)CC/C=C(/C)CCC=C(C)C)CN(C(CCC(=O)O)C(=O)O)C2=O` (stereo not given), the Potency is 7.94 µM (active). On the same count and under the same terms, to `Cc1cc(CN2CCN(c3c(Br)cnc4nc(-c5ccc(N6CCN(C)CC6)cc5)[nH]c34)CC2)no1` belongs 10 µM (active). Regarding `CC1(C)CCC(CN2CCN(c3ccc(C(=O)NS(=O)(=O)c4ccc(NCC5CCOCC5)c([N+](=O)[O-])c4)c(Oc4cnc5[nH]ccc5c4)c3)CC2)=C(c2ccc(Cl)cc2)C1`, the Potency is 5.62 µM (active).

`O=C(O)c1ccc(C2Nc3ccccc3-c3nnc(SCc4ccc(Cl)cc4)nc3O2)cc1` (stereo not given): the “activity change, negative = cell loss” value was -17%.

As to `O=C(O)Cn1nnc(-c2ccc(OCc3cccc(C(F)(F)F)c3)cc2)n1`, the “activity change, negative = cell loss” value is -10.2%. Regarding `O=C(Nc1ccc(Oc2ccc(Cl)cc2)c(Cl)c1)c1cc(I)cc(I)c1O`, the Potency is 10 µM (active). Still for that read-out and setting: to `O=S(=O)(Nc1ccc(Cl)cc1)c1ccc(NS(=O)(=O)c2ccc3c(c2)OCCO3)cc1` belongs 31.6 µM (active); to `CCc1oc2ccccc2c1C(=O)c1cc(Br)c(O)c(Br)c1`, 11.2 µM (active).
